# Where “and” joins values, the source holds several entries; their conditions need not be identical. Equal entries are not always repeated. Out of some 5,500 compounds screened, about 2,000 (36%) were called active. Roughly 18% stayed inconclusive and do not appear here. Cut-off read from the data, not from the text of the source: active = normalized growth mostly below about 0.91 (no sharp cut-off); inconclusive = no clear call, values can overlap the other calls; inactive = mostly above about 0.92. The list shows a part of the results. Some structures have more than one record in an assay (separate samples or runs), and their calls can disagree.
# Assay: chemical genetic growth profiling, strain panel (AID 1159580);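 note: tested at 20 µM; growth read once vehicle control cultures reached saturation at 30 °C; 1 = growth at the plate median or of vehicle wells; lower values mean less growth of the strain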
# Conditions: growth OD
smiles,measurement,setting,value
Fc1ccc(C(c2ccc(F)cc2)N2CCN(C/C=C/c3ccccc3)CC2)cc1,normalized growth,"S. cerevisiae deletion strains, locus YNL128W, strain TEP1, stronger effect = lower value",0.969 (inactive)
same,normalized growth,"S. cerevisiae deletion strains, locus YNL153C, strain GIM3, stronger effect = lower value",0.959 (inactive) and 0.788 (active)
same,normalized growth,"S. cerevisiae deletion strains, locus YNL183C, strain NPR1, stronger effect = lower value",0.927 (inactive)
same,normalized growth,"S. cerevisiae deletion strains, locus YNL197C, strain WHI3, stronger effect = lower value",1.08 (inactive)
same,normalized growth,"S. cerevisiae deletion strains, locus YNL209W, strain ssb2, stronger effect = lower value",0.573 (active)
same,normalized growth,"S. cerevisiae deletion strains, locus YNL233W, strain BNI4, stronger effect = lower value",0.981 (inactive)
same,normalized growth,"S. cerevisiae deletion strains, locus YNL248C, strain rpa49, stronger effect = lower value",0.227 (active)
same,normalized growth,"S. cerevisiae deletion strains, locus YNL250W, strain rad50, stronger effect = lower value",0.992 (inactive)
same,normalized growth,"S. cerevisiae deletion strains, locus YNL271C, strain bni1, stronger effect = lower value",0.984 (inactive)
same,normalized growth,"S. cerevisiae deletion strains, locus YNL298W, strain CLA4, stronger effect = lower value",0.99 (inactive)
same,normalized growth,"S. cerevisiae deletion strains, locus YNL307C, strain MCK1, stronger effect = lower value",0.992 (inactive)
same,normalized growth,"S. cerevisiae deletion strains, locus YNL322C, strain KRE1 (second series), stronger effect = lower value",0.244 (active)
same,normalized growth,"S. cerevisiae deletion strains, locus YNL322C, strain KRE1, stronger effect = lower value",0.989 (inactive) and 0.962 (inactive)
same,normalized growth,"S. cerevisiae deletion strains, locus YNR049C, strain mso1, stronger effect = lower value",0.334 (active)
same,normalized growth,"S. cerevisiae deletion strains, locus YNR052C, strain pop2, stronger effect = lower value",0.933 (inactive)
same,normalized growth,"S. cerevisiae deletion strains, locus YOL006C, strain TOP1, stronger effect = lower value",0.81 (inactive)
same,normalized growth,"S. cerevisiae deletion strains, locus YOL012C, strain htz1",1.09 (inactive)
same,normalized growth,"S. cerevisiae deletion strains, locus YOL147C, strain pex11, stronger effect = lower value",0.984 (inactive)
same,normalized growth,"S. cerevisiae deletion strains, locus YOR001W, strain rrp6, stronger effect = lower value",0.314 (active)
same,normalized growth,"S. cerevisiae deletion strains, locus YOR061W, strain CKA2, stronger effect = lower value",0.982 (inactive)
same,normalized growth,"S. cerevisiae deletion strains, locus YOR069W, strain VPS5, stronger effect = lower value",0.995 (inactive)
same,normalized growth,"S. cerevisiae deletion strains, locus YOR070C, strain gyp1, stronger effect = lower value",0.126 (active)
same,normalized growth,"S. cerevisiae deletion strains, locus YOR080W, strain dia2, stronger effect = lower value",0.423 (active)
same,normalized growth,"S. cerevisiae deletion strains, locus YOR083W, strain WHI5 (second series), stronger effect = lower value",1.05 (inactive)
same,normalized growth,"S. cerevisiae deletion strains, locus YOR083W, strain WHI5, stronger effect = lower value",0.36 (active)
same,normalized growth,"S. cerevisiae deletion strains, locus YOR106W, strain vam3, stronger effect = lower value",0.33 (active)
same,normalized growth,"S. cerevisiae deletion strains, locus YOR136W, strain idh2, stronger effect = lower value",0.989 (inactive)
same,normalized growth,"S. cerevisiae deletion strains, locus YOR144C, strain elg1, stronger effect = lower value",0.982 (inactive)
same,normalized growth,"S. cerevisiae deletion strains, locus YOR184W, strain ser1, stronger effect = lower value",1.03 (inactive)
same,normalized growth,"S. cerevisiae deletion strains, locus YOR231W, strain MKK1, stronger effect = lower value",1 (inactive)
same,normalized growth,"S. cerevisiae deletion strains, locus YOR265W, strain rbl2, stronger effect = lower value",0.251 (active)
same,normalized growth,"S. cerevisiae deletion strains, locus YOR270C, strain vph1, stronger effect = lower value",0.156 (active)
same,normalized growth,"S. cerevisiae deletion strains, locus YOR290C, strain snf2, stronger effect = lower value",0.245 (active)
same,normalized growth,"S. cerevisiae deletion strains, locus YOR316C, strain cot1, stronger effect = lower value",0.967 (inactive)
same,normalized growth,"S. cerevisiae deletion strains, locus YPL051W, strain arl3, stronger effect = lower value",0.474 (active)
same,normalized growth,"S. cerevisiae deletion strains, locus YPL055C, strain LGE1, stronger effect = lower value",0.96 (inactive)
same,normalized growth,"S. cerevisiae deletion strains, locus YPL078C, strain atp4, stronger effect = lower value",0.316 (active)
same,normalized growth,"S. cerevisiae deletion strains, locus YPL106C, strain sse1, stronger effect = lower value",0.223 (active)
same,normalized growth,"S. cerevisiae deletion strains, locus YPL240C, strain hsp82, stronger effect = lower value",0.338 (active)
same,normalized growth,"S. cerevisiae deletion strains, locus YPL241C, strain CIN2, stronger effect = lower value",0.981 (inactive)
same,normalized growth,"S. cerevisiae deletion strains, locus YPL256C, strain CLN2, stronger effect = lower value",0.97 (inactive)
same,normalized growth,"S. cerevisiae deletion strains, locus YPR119W, strain clb2, stronger effect = lower value",0.979 (inactive)
same,normalized growth,"S. cerevisiae deletion strains, locus YPR141C, strain kar3, stronger effect = lower value",0.999 (inactive)
same,normalized growth,"S. cerevisiae deletion strains, locus YPR163C, strain tif3, stronger effect = lower value",0.959 (inactive)
same,normalized growth,"S. cerevisiae deletion strains, locus YPR167C, strain met16, stronger effect = lower value",0.964 (inactive)
same,normalized growth,"S. cerevisiae deletion strains, strain wtn01, stronger effect = lower value",0.957 (inactive)
same,normalized growth,"S. cerevisiae strains, strain wild type, stronger effect = lower value",0.984 (inactive)
